# Assay results published in PubChem BioAssay (Tox21).
# Where “and” joins values, the source holds several entries; their conditions need not be identical. Identical values can stand only once. Records with an inconclusive call do not appear. Unmarked numbers belong to inactive results. Calls of active or inactive are those of the source. Calls come from the whole dose curve; as a rule, active = well fitted cell-killing curve with a large enough effect in the repeat runs; inconclusive = weak or mixed curves, or effect the other way; inactive = flat fitted curve, though single readings scatter.
# Assay: cAMP Responsive Elements (CRE) small molecule antagonists, cell-based qHTS assay: qHTS cell viability counter screen (AID 2060913); note: nearly all actives have a fitted effect of over 40% in size
# Settings: CRE-bla HEK293T viability, CellTiter-Glo luminescence, 5 h; series mostly up to 92.4 µM; viability change, negative = cytotoxic: at the top concentration
# Outline: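 Cytotoxicity counter screen multiplexed with the CRE-bla antagonist read: HEK293T cells in DMEM with dialyzed FBS and 25 mM HEPES were treated 3 hrs under 0.25 uM final NKH477, then viability measured by CellTiter-Glo luminescence.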
# % is set by controls: 0 for no effect and ±100 for the full control effect; potency is the fitted concentration of half-maximal effect.
Compound,"viability change, negative = cytotoxic",Potency
N#CN=C1SCCN1Cc1ccc(Cl)nc1,5.62%,
CCOP(=S)(OCC)Oc1cc(-c2ccccc2)on1,-9.96%,
S=C=Nc1ccccc1,-15.8%,
O=c1[nH]c2cc(Cl)ccc2n1C1CCNCC1,4.88% [at 42.5 µM],
O=NN1CCNCC1,-7.15%,
COc1cccc(C=O)c1,0.992%,
COC(=O)c1ccccc1S(=O)(=O)NC(=O)Nc1nc(C)nc(OC)n1,7.45%,
NNC(N)=O,-10.3%,
Brc1ccccc1,10.5%,
CCOC(=O)CCN(SN(C)C(=O)Oc1cccc2c1OC(C)(C)C2)C(C)C,-19.1%,
CC(C)CC#N,-10.6%,
c1cc(OCC2CO2)ccc1Cc1ccc(OCC2CO2)cc1 (stereo not given),,inactive
COc1nc(C)nc(NC(=O)NS(=O)(=O)c2ccccc2Cl)n1,0.336%,
CC(=[OH+])/C=C(/C)[O-].CC(=[OH+])/C=C(\C)[O-].CC(=[OH+])/C=C(\C)[O-].[Al],9.09%,
CCNc1nc(NC(C)C)nc(OC)n1,6.1%,
COP(=S)(OC)Oc1cc(Cl)c(Cl)cc1Cl,,inactive
NP(N)(=O)NC(=O)c1ccc(F)cc1,-12.7% [at 42.5 µM],
CCCOc1nn(C(=O)NS(=O)(=O)c2ccccc2C(=O)OC)c(=O)n1C,8.74%,
N#CCCCCC#N,,inactive
O=C(CCN1CC1)OCC(CO)(COC(=O)CCN1CC1)COC(=O)CCN1CC1,4.96%,

Compound,"viability change, negative = cytotoxic",Potency
Cl[C@H]1OCCO[C@@H]1Cl,,inactive
NCC(CC(=O)O)c1ccc(Cl)cc1 (stereo not given),-0.747% [at 0.349 µM],
O=NN(c1ccccc1)c1ccccc1,,inactive
C[C@]12CCC(=O)C=C1CC[C@@H]1[C@@H]2CC[C@@]2(C)[C@H]1CC[C@]2(C)O,,inactive
CCCCn1cc[n+](C)c1C,,inactive
Clc1ccc(C2(Cn3cncn3)OCCO2)c(Cl)c1,1.92%,
ClC(Cl)=C(Cl)C(Cl)=C(Cl)Cl,,inactive
O=C1C(Cl)=C(Cl)C(=O)C(Cl)=C1Cl,,inactive
Cc1[nH]c(=O)n(C(C)(C)C)c(=O)c1Cl,,inactive
CC(=O)[O][Hg][c]1ccccc1,,12.1 µM (active) and 12.2 µM (active) and 16.8 µM (active)
CNC(=O)Oc1cccc(N=CN(C)C)c1,-1.38%,
NCCOS(=O)(=O)O,4.09%,
C#CC1(O)CCCCC1,3.46%,
Oc1c(Cl)c(Cl)c(Cl)c(Cl)c1Cl,,inactive
COc1ccc(C=O)cc1O,3.25%,
ClC1=C(Cl)[C@]2(Cl)[C@@H]3[C@@H]4C[C@@H]([C@H]5O[C@@H]45)[C@@H]3[C@@]1(Cl)C2(Cl)Cl,,54.5 µM (active)
CCCCCC[N+](=O)[O-],-9.41%,
CCCCn1cc[n+](C)c1 (tested in a mixture with another compound),-12.7%,
CCCC[N+]1(C)CCCC1,,inactive
O=c1[nH]c2ccccc2n1C1CCN(CCCC(c2ccc(F)cc2)c2ccc(F)cc2)CC1,-16.8% [at 42.5 µM],

# Assay: cAMP Responsive Elements (CRE) small molecule agonists, cell-based qHTS assay: qHTS cell viability counter screen (AID 2060914);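 note: viability read after 3 h of compound exposure; nearly all actives have a fitted effect of over 50% in size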
# Settings: CRE-bla HEK293T viability, CellTiter-Glo luminescence, 5 h; series mostly up to 92.4 µM; activity change, negative = cytotoxicity: at the top concentration
# Outline: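 HEK 293T CRE-bla; DMEM + 10% dialyzed FBS, 25 mM HEPES; 18 h pre-incubation; compound 3 h, 37 °C/5% CO2; CellTiter-Glo added after reporter read; luminescence after 30 min RT.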
Compound,"activity change, negative = cytotoxicity",Potency
N#CN=C1SCCN1Cc1ccc(Cl)nc1,0.965%,
CCOP(=S)(OCC)Oc1cc(-c2ccccc2)on1,-10.5%,
S=C=Nc1ccccc1,-10.6%,
O=c1[nH]c2cc(Cl)ccc2n1C1CCNCC1,-5.35% [at 42.5 µM],
O=NN1CCNCC1,1.18%,
COc1cccc(C=O)c1,0.656%,
COC(=O)c1ccccc1S(=O)(=O)NC(=O)Nc1nc(C)nc(OC)n1,-13.1%,
NNC(N)=O,-7.17%,
Brc1ccccc1,6.08%,
CCOC(=O)CCN(SN(C)C(=O)Oc1cccc2c1OC(C)(C)C2)C(C)C,-15.7%,
CC(C)CC#N,3.7%,
c1cc(OCC2CO2)ccc1Cc1ccc(OCC2CO2)cc1 (stereo not given),,inactive
COc1nc(C)nc(NC(=O)NS(=O)(=O)c2ccccc2Cl)n1,3.09%,
CC(=[OH+])/C=C(/C)[O-].CC(=[OH+])/C=C(\C)[O-].CC(=[OH+])/C=C(\C)[O-].[Al],-0.0766%,
CCNc1nc(NC(C)C)nc(OC)n1,24.4%,
COP(=S)(OC)Oc1cc(Cl)c(Cl)cc1Cl,,inactive
NP(N)(=O)NC(=O)c1ccc(F)cc1,-17.2% [at 42.5 µM],
CCCOc1nn(C(=O)NS(=O)(=O)c2ccccc2C(=O)OC)c(=O)n1C,4.12%,
N#CCCCCC#N,,inactive
O=C(CCN1CC1)OCC(CO)(COC(=O)CCN1CC1)COC(=O)CCN1CC1,1.68%,

Compound,"activity change, negative = cytotoxicity",Potency
Cl[C@H]1OCCO[C@@H]1Cl,-2.43%,
NCC(CC(=O)O)c1ccc(Cl)cc1 (stereo not given),-9.73% [at 0.349 µM],
O=NN(c1ccccc1)c1ccccc1,,inactive
C[C@]12CCC(=O)C=C1CC[C@@H]1[C@@H]2CC[C@@]2(C)[C@H]1CC[C@]2(C)O,-1.03% [at 42.5 µM],
CCCCn1cc[n+](C)c1C,,inactive
Clc1ccc(C2(Cn3cncn3)OCCO2)c(Cl)c1,12.8%,
ClC(Cl)=C(Cl)C(Cl)=C(Cl)Cl,,inactive
O=C1C(Cl)=C(Cl)C(=O)C(Cl)=C1Cl,,inactive
Cc1[nH]c(=O)n(C(C)(C)C)c(=O)c1Cl,,inactive
CC(=O)[O][Hg][c]1ccccc1,,10.8 µM (active) and 13.7 µM (active)
CNC(=O)Oc1cccc(N=CN(C)C)c1,1.13%,
NCCOS(=O)(=O)O,0.351%,
C#CC1(O)CCCCC1,16.3%,
Oc1c(Cl)c(Cl)c(Cl)c(Cl)c1Cl,,inactive
COc1ccc(C=O)cc1O,-23%,
ClC1=C(Cl)[C@]2(Cl)[C@@H]3[C@@H]4C[C@@H]([C@H]5O[C@@H]45)[C@@H]3[C@@]1(Cl)C2(Cl)Cl,,61.1 µM (active)
CCCCCC[N+](=O)[O-],5.66%,
CCCCn1cc[n+](C)c1 (tested in a mixture with another compound),0.539%,
CCCC[N+]1(C)CCCC1,,inactive
O=c1[nH]c2ccccc2n1C1CCN(CCCC(c2ccc(F)cc2)c2ccc(F)cc2)CC1,-16.9% [at 42.5 µM],
